Test results published in PubChem BioAssay AID686979 (National Center for Advancing Translational Sciences (NCATS), 2013).
The campaign covered roughly 420,000 compounds. About 50,000 (12%) were called active. A call without a number means that no potency is given here. Roughly 26% stayed inconclusive and do not appear here. The sample holds actives, similar compounds and a random draw of the others, so the mix is not that of the screen. Calls come from the whole dose curve; as a rule, active = well fitted inhibition curve with a large enough effect; inconclusive = small, poorly fitted or top-dose-only effect; inactive = flat fitted curve, though single readings scatter.
Potency is the fitted concentration of half-maximal effect.

Test: qHTS for Inhibitors of human tyrosyl-DNA phosphodiesterase 1 (TDP1): qHTS in cells in presence of CPT; note: nearly all actives have a fitted effect of over 55% in size
Conditions: chicken DT40 Tdp1-/-;hTDP1 cells + 20 nM CPT, ATP luminescence, 48 h; series mostly up to 46.2 µM
How it was run: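 Cell growth measured by CellTiter-Glo luminescence after a minimum 48 h, 37 C compound exposure with 20 nM CPT in Tdp1-knockout DT40 cells stably expressing hTDP1, seeded 400/well; qHTS titration format.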
For `O=C(Nn1c(-c2ccccc2)nc2ccccc2c1=O)c1ccc([N+](=O)[O-])cc1`, the Potency was “inactive”. For `CC(C)C(=O)N1CC(=O)Nc2ccc(F)cc2C1c1ccc(F)cc1` (stereo not given), the Potency was “inactive”. For `CC(C)(C)C(=O)OCc1nc(-c2ccc(O)c(O)c2)cs1`, the Potency was 6.51 µM (active). With `Cn1c(=O)c2c(ncn2CC(=O)N/N=C/c2cn[nH]c2-c2ccc(F)cc2)n(C)c1=O` the Potency was “inactive”. In the case of `O=C(NCC(=O)N(CC1CCCO1)C(C(=O)NC1CCCCC1)c1ccccc1)c1ccco1` (stereo not given), the Potency is reported as “inactive”. In the case of `CCOc1ccc(C(CC(=O)O)n2cnnn2)cc1OC` (stereo not given), the Potency is reported as “inactive”. For `CC1=NN(C(=O)CCCc2ccccc2)C(O)(C(F)(F)F)C1` (stereo not given), the Potency was “inactive”. In the case of `CC(Oc1ccc(F)cc1)C(=O)Nc1cc(S(=O)(=O)N2CCOCC2)ccc1N1CCN(C)CC1` (stereo not given), the Potency is reported as “inactive”. In the case of `COc1cc(C2NC(=O)NC(c3ccccc3)=C2C(C)=O)c(Br)cc1OCC(N)=O` (stereo not given), the Potency is reported as “inactive”. With `O=C(NCc1ccccc1)C1CCN(C(=O)Cc2ccccc2)CC1` the Potency was “inactive”. With `C=CCNC(=O)c1ccccc1SCc1c(C)noc1C` the Potency was “inactive”. With `O=C(O)c1ccc(/C=C2\SC(=S)N(NC(=O)c3ccc(Br)cc3)C2=O)cc1` the Potency was “inactive”. For `COc1ccccc1C(=O)N1C(CC(=O)Nc2ccccc2C)C(=O)NC2CCCCC21` (stereo not given), the Potency was “inactive”. With `COC(C)C(C(=O)OCC1=CCN2CC[C@H](O)[C@@H]12)C(C)C` (stereo not given in full) the activity change, negative = growth inhibition was -27.6% [at 9.04 µM] (inactive). For `CCOC(=O)N1CCC(NC(=O)c2cnn3ccccc23)CC1`, the Potency was “inactive”. With `Cc1cc(=O)oc2cc(OCC(=O)N3CCN(c4ccc(F)cc4)CC3)c(Cl)cc12` the Potency was “inactive”. With `CCN(CC)S(=O)(=O)c1ccc2nc(COC(=O)c3n[nH]c4ccccc34)[nH]c2c1` the Potency was “inactive”. With `CCC(c1nnnn1C1CCCC1)N(Cc1cccs1)Cc1cc2cccc(C)c2[nH]c1=O` (stereo not given) the Potency was 20.6 µM (active). In the case of `CC(=O)Nc1cccc(C(=O)OCN2C(=O)c3ccccc3C2=O)c1`, the Potency is reported as “inactive”. For `C#CCOCCOCCOCCNc1nc(N2CCN(C(=O)C([C@@H](C)CC)n3cc(C(N)COC(=O)C(F)(F)F)nn3)CC2)nc(N2CCN(C(=O)[C@H](Cc3ccc(O)cc3)n3cc(C(N)[C@H](C)CC)nn3)CC2)n1` (stereo not given in full), the Potency was “inactive”. With `C[C@@H]1CN([C@H](C)CO)C(=O)CCCn2cc(nn2)CO[C@H]1CN(C)S(C)(=O)=O` the Potency was “inactive”. With `CNC1(c2nnnn2-c2c(C)cccc2C)CCOC(C)(C)C1` (stereo not given) the Potency was “inactive”. For `Cc1c(Cl)cccc1NC(=O)CCC(=O)N/N=C/c1ccco1`, the Potency was “inactive”. For `Cc1ccccc1OCCOc1ccc([N+](=O)[O-])cc1/C=N/n1cnnc1`, the Potency was 1.16 µM (active). For `CCOc1cccc2c1OC1(CCCCC1)N1N=C(c3cccnc3)CC21` (stereo not given), the Potency was “inactive”. In the case of `CCCn1c(SCC(=O)c2ccc3c(c2)OCCO3)nnc1C(C)C`, the Potency is reported as 23.1 µM (active). For `CC1(C)c2[nH]c3ccccc3c2C[C@H]2C(=O)N(N)CC(=O)N21`, the Potency was “inactive”. For `Cc1cccc(NC(=S)N(CCN(C)C)C(C)c2ccco2)c1` (stereo not given), the Potency was “inactive”. For `CC1(C)C(c2cccs2)=[N+]([O-])C2(CCCCC2=O)N1O` (stereo not given), the Potency was “inactive”. In the case of `COc1ccc(N2CC(C(=O)NCCS(=O)(=O)N3CCN(c4ccccc4)CC3)CC2=O)cc1` (stereo not given), the Potency is reported as “inactive”.
